{
  "source": "PubChem BioAssay (NCI)",
  "note": "About 83,000 compounds went through this panel and 20% of them were active in at least one assay; those are over-represented in the sample as a whole.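 How to read the values: 0–100, growth inhibition (40 = 60% inhibited); 0, no net growth; -100 to 0, cell death (-40 = 40% of starting cells died; -100 = all dead).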 Active and inactive are the calls of the source.",
  "data": [
    {"test_system": "NCI-H226 lung", "experiment": "NCI-60 one-dose screen, 48 h (100 = growth as untreated, 0 = no growth, -100 = all killed)", "settings": "10 µM unless noted", "description": "Growth inhibition of the NCI-H226 human Non-Small Cell Lung tumor cell line is measured as a screen for anti-cancer activity. Cells are grown in 96 well plates and exposed to the test compound for 48 hours. Compounds are tested at a single concentration, which is 10^-5 M for most compounds. The reported endpoint is percent growth (GI% or GIPRCNT), where numbers from 0 - 100% represent growth inhibition, and numbers from -100% - 0 represent cell death. For example, a value of 40 represents 60% growth inhibition. A value of 0 means no net growth occurred over the course of the experiment. A value of -40 indicates 40% of cells at the beginning of the experiment died by the end of the experiment. A value of -100 means all cells are dead at the end of the experiment.\nNCI-60 Human Tumor Cell Lines Screen was performed using the standard one-dose NCI protocol, which is described in more detail at https://dtp.cancer.gov/discovery_development/nci-60/default.htm.\nCompounds with GIPRCNT values below 10 were considered active. Activity score was based on GIPRCNT using the following formula: […]\nScore is 0 for GIPRCNT values of 100 or above, 50 for GIPRCNT values of 0, and 100 for GIPRCNT values of -100.", "values": [
      {"smiles": "COc1cc(NCCCCN=C(N)N)c2ncccc2c1", "growth": "98.9% (inactive)"},
      {"smiles": "COc1ccc(/C=C/C(=O)c2ccc(NC(=O)c3cc4cc5ccccc5nc4s3)cc2)cc1OC", "growth": "86% (inactive)"},
      {"smiles": "Nc1ccc(Nc2nccc(-c3ccc4ccccc4c3)n2)cc1", "growth": "64% (inactive)"},
      {"smiles": "Cc1cc(=O)oc2cc(Oc3nc(-c4cccs4)cn4c(-c5cccs5)cnc34)ccc12", "growth": "83% (inactive)"},
      {"smiles": "CCN(CC)CCCC(C)Nc1ccnc2c(OC)cccc12", "note": "(stereo not given)", "growth": "111% (inactive)"},
      {"smiles": "O=C(CN1CCOCC1)Nc1ccc(Cn2nnc3c2C(=O)c2nnn(Cc4ccc(NC(=O)CN5CCOCC5)cc4)c2C3=O)cc1", "growth": "-27.4% (active)"},
      {"smiles": "OCCNCCNc1c2ccccc2nc2ccccc12", "growth": "58.3% (inactive)"},
      {"smiles": "COc1ccc(/C=C2\\CN(C(=O)CCN3CCC(=NO)CC3)C/C(=C\\c3ccc(OC)cc3)C2=O)cc1", "growth": "70% (inactive)"},
      {"smiles": "CCCCCCCCCCCCNC(=O)[C@H]1CSC(c2ccc(OC)c(F)c2)N1", "note": "(stereo not given in full)", "growth": "-71.4% (active)"},
      {"smiles": "COc1ccc(-c2cc(C(=O)N=Nc3c(O)[nH]c4ccccc34)no2)cc1", "growth": "94% (inactive)"},
      {"smiles": "O=C(/C=C/c1cc2ccccc2[nH]c1=O)/C=C/c1cc2ccccc2[nH]c1=O", "growth": "-30.3% (active)"},
      {"smiles": "C(=N\\Nc1nnn(Cc2ccccc2)n1)/c1ccccc1", "growth": "85% (inactive)"},
      {"smiles": "CCCCCCCCCCCCCCCCCCNC(=O)[C@H]1CSC(c2ccc(F)c(OC)c2)N1", "note": "(stereo not given in full)", "growth": "-69% (active)"},
      {"smiles": "O=S(=O)(NCCCNc1cc(-c2cn(-c3ccccc3)nc2-c2cccc(O)c2)ccn1)c1ccccc1", "growth": "41.9% (inactive)"},
      {"smiles": "COc1cccc(-c2cn3c(ccc4ccccc43)n2)c1", "growth": "43.9% (inactive)"},
      {"smiles": "C/C(Cc1ccc(Cl)cc1)=C(\\c1ccc(OCCN2CCCCCC2)cc1)c1ccc(OC(=O)Cc2ccccc2)cc1", "growth": "84.1% (inactive)"},
      {"smiles": "COc1ccc(CN2C(=O)/C(=C\\c3cc(OC)c(OC)c(OC)c3)c3cc(OC)ccc32)cc1", "growth": "-21.1% (active)"},
      {"smiles": "COc1ccc(C2CC(=O)Nc3c2c(C)nn3-c2nc3ccccc3[nH]2)cc1", "note": "(stereo not given)", "growth": "101% (inactive)"},
      {"smiles": "Nc1c(C(=O)Nc2cccc3c2OCCO3)sc2nc3c(cc12)CN(Cc1ccccc1)CC3", "growth": "82.5% (inactive)"},
      {"smiles": "CC/C=C\\C[C@H](O)C/C=C1/C(=O)C=C[C@@H]1C/C=C\\CCCC(N)=O", "growth": "-39.7% (active)"},
      {"smiles": "COc1cc(/C=N/N(C)C)ccc1O", "growth": "91.5% (inactive)"},
      {"smiles": "Nc1ccc2c(c1)C(=O)NC2=O", "growth": "96.2% (inactive)"},
      {"smiles": "CC(C)(C)n1cc(-c2ccnc(NCCNS(=O)(=O)c3ccccc3)c2)c(-c2cccc(O)c2)n1", "growth": "60.4% (inactive)"},
      {"smiles": "Cc1cc(Nc2nc(N3CCN(C)CC3)nc3ccccc23)n[nH]1", "growth": "81.6% (inactive)"},
      {"smiles": "Oc1ccccc1/C=N/Nc1ccc2ccccc2n1", "growth": "83% (inactive)"},
      {"smiles": "O=c1c2cccc3c(Nc4ccccn4)ccc(c32)c2nc3ccccc3n12", "growth": "69.7% (inactive)"},
      {"smiles": "C[C@]12C[C@@H](c3ccoc3)OC(=O)[C@@H]1CC[C@]1(C)[C@@H]2CC[C@@H](O)[C@]1(C)O", "growth": "107% (inactive)"},
      {"smiles": "C=C1CCC2C3(C)COC(c4ccc(SC)cc4)OC3CCC2(C)C1C/C=C1/C(=O)OCC1O", "note": "(stereo not given)", "growth": "48.7% (inactive)"},
      {"smiles": "CN(C)C(=O)c1cc2cnc(Nc3ccc(-c4csc5c(=O)cc(N6CCNCC6)oc45)cc3)nc2n1C1CCCC1", "growth": "16.1% (inactive)"},
      {"smiles": "COc1cc(C2CC(=O)Nc3c2c(C)nn3-c2nc3ccccc3[nH]2)cc(OC)c1OC", "note": "(stereo not given)", "growth": "99.1% (inactive)"},
      {"smiles": "Cc1ccccc1CCO", "growth": "93.7% (inactive)"},
      {"smiles": "COc1cccc2c1C(=O)c1c(O)c3c(c(O)c1C2=O)C[C@@](O)(/C(C)=N/NC(=O)c1ccc(Cl)cc1)C[C@@H]3OC1CC(N)C(O)C(C)O1", "note": "(stereo not given in full)", "growth": "-39.4% (active)"},
      {"smiles": "O=C1c2c[n+](Cc3ccccc3)ccc2-c2nc3ccccc3c3ccnc1c23", "growth": "-92.2% (active)"},
      {"smiles": "O=C1/C(=C/c2ccc(Cl)cc2Cl)CN(S(=O)(=O)c2ccccc2)C/C1=C\\c1ccc(Cl)cc1Cl", "growth": "58.3% (inactive)"},
      {"smiles": "Clc1ccc(-c2nnc(COc3ccccc3Cl)o2)cc1", "growth": "93.8% (inactive)"},
      {"smiles": "O=C(Cc1ccccc1)c1ccc(Cl)cc1", "growth": "99% (inactive)"},
      {"smiles": "COc1ccc(Cl)cc1Nc1nc(C(F)(F)F)ccc1C(=O)N/N=C/c1cccnc1", "growth": "51.9% (inactive)"},
      {"smiles": "O=C(/C=C/c1ccc(Cl)cc1)c1ccc(O)c(CN2CCN(c3cc4c(cc3F)c(=O)c(C(=O)O)cn4C3CC3)CC2)c1", "growth": "67.3% (inactive)"},
      {"smiles": "COc1cc(-c2cnc3nonc3n2)c(OC)c2c1OCO2", "growth": "95.6% (inactive)"},
      {"smiles": "O=c1c2c3c(sc2n2c(CCl)nnc2n1Cc1ccccc1)CCCC3", "growth": "-60.9% (active)"}
    ]}
  ]
}
